An excerpt weighted towards active compounds, which were near 13% of everything screened.
FMDV antiviral – foot and mouth disease virus antiviral activity | actives 1.2% (n = 410,000) | FMDV antiviral cell-based qHTS | AID 1159524 | Potency, µM (series often up to 57.9 µM), for inactives: at the top dose activity change, negative = inhibition, usual class: inhibitors; calls by dose curve; tested in HEK293T cells; further: read-out not given here; potency means the concentration at half of the fitted maximal effect; on the % scale 0 is the no-effect control and ±100 the full control effect; nearly all actives have a fitted effect of over 45% in size
LASV entry inh – inhibitors of Lassa virus binding or cell entry | actives 1.2% (n = 300,000) | Potency, µM (series often up to 37.9 µM), for the others: top-dose activity change, negative = inhibition, usual class: inhibitors | Lassa virus pseudotype entry inhibition, cell reporter | AID 540256; calls by dose curve; tested in HEK293 cells; further: potency means the concentration at half of the fitted maximal effect; on the % scale 0 is the no-effect control and ±100 the full control effect; nearly all actives have a fitted effect of over 50% in size
HCV inh – blocks hepatitis C virus | Huh7.5.1 HCVcc-Cre infection, luciferase reporter, 44 h | Potency, µM (doses to about 41.8 µM), without a hit: at the top dose activity change, negative = inhibition, actives largely listed as inhibitors | actives 3.4% (n = 340,000) | AID 651820; active means well fitted inhibition curve with a large enough effect; inconclusive means small, poorly fitted or top-dose-only effect, or another doubt; inactive means no such curve, though single readings can be large or run the other way; further: potency means the concentration at half of the fitted maximal effect; on the % scale 0 is the no-effect control and ±100 the full control effect
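Seed cells (1,000/well) for 4 h; treat with compound and infect with HCVcc-Cre, moi about 0.5. Incubate 44 h, then detect luciferase activity.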
Cycloheximide cs – counter-screen for Shiga toxin inhibitors: cycloheximide protein synthesis inhibition; cell reporter, cycloheximide protein synthesis inhibition counterscreen; max response, %; actives 12% (n = 300,000); in the data active means max response mostly above about 13%, no sharp cut-off; inactive means mostly below about 14%; further: read at 38.3 µM for the half of the compounds with a filed dose; 0% is about no effect
Marburg entry inh – inhibitors of Marburg virus binding or cell entry | Marburg virus pseudotyped entry inhibition, cell reporter | actives 1.8% (n = 300,000) | Potency, µM (series often up to 37.8 µM), inactives show top-dose activity change, negative = inhibition, most hits filed as inhibitors; calls by dose curve; tested in HEK293 cells; further: potency means the concentration at half of the fitted maximal effect; on the % scale 0 is the no-effect control and ±100 the full control effect
Shiga inhibitor – blocks Shiga toxin action in Vero cells; Vero cells, Shiga toxin protein synthesis inhibition reporter; inhibition, % at 38.7 µM; actives 9.2% (n = 290,000); AID 2315; in the data active means inhibition mostly above about 28%, no sharp cut-off; inactive means mostly below about 43%; further: 0% is about no effect
The depositor's hits bear a star; i = inactive; ? = inconclusive; . = not tested or not shown; + = active, no number; ! = a repeat was not active; [ ] = dose if it differs, or a comment.

SMILES | FMDV antiviral | LASV entry inh | HCV inh | Cycloheximide cs | Marburg entry inh | Shiga inhibitor
NCCc1ccccc1 | -17.4% | . | 12.8% | . | . | .
O=C(Nc1ccc2c(c1)OCCO2)c1c(Cl)cccc1Cl | 23.5% | . | . | . | . | .
CCn1c(SCC(=O)c2ccc(O)c(O)c2)nnc1-c1ccccc1 | 36.9% | 12.9% | ? | 33.5* | -3.3% | 60.6
CC1=C/C(=N\NC(=S)NCCc2ccccc2)CC(C)(C)C1 | 3.5% | 6.1%[46.1 µM] | -5.5% | 22.5* | 4.4%[46.1 µM] | 82.1*
Oc1ccc(NC(=S)N=Nc2c(O)[nH]c3ccccc23)cc1 | 33.8% | ? | ? | 19.7 | ? | 50.9*
CCOC(=O)N/N=C\c1sccc1C | 9.5% | 13.7%[46.1 µM] | 10.1% | 8.2 | ? | 14.8
COC(=O)c1cccc(N2C(=O)C[C@](Sc3ccc(C)cc3)(C(=O)OC)[C@H]2c2ccccc2)c1 | -18.5% | . | . | . | . | .
CCOC(=O)c1ccc(NC(=O)C2=C(C)Nc3nc(CCCO)nn3C2c2ccc(OC)cc2)cc1 (stereo unspecified) | -13.6% | 1.1% | 1.9% | 44.0* | 0.8% | 66.0*
CCS(=O)(=O)n1nc(-c2ccccc2)nc1N | 34.6% | 3.6% | 8.4% | -1.5 | 2.2% | -1.8
Cc1ccc(CN(C(=O)Cn2nnc3ccccc32)C(C(=O)NCc2ccco2)c2ccc(C)o2)cc1 (stereo unspecified) | -25.2% | -26.2% | ? | 16.0* | 3.2% | 42.2*
COC(=O)C[C@@H]1CC[C@@H](NS(=O)(=O)c2ccccc2OC)[C@@H](CO)O1 | -5.7% | . | . | . | . | .
Cc1ccc(-c2csc(C(C#N)=C3CCCC3)n2)cc1 | 69.1% | ? | 9.9% | 24.6* | ? | 73.6*
CC1(C)CC(=O)C(C=NCCc2ccc(O)cc2)=C(O)C1 | . | 2.0% | 9.4% | -4.7 | 11.6% | 8.6
Cn1c(=O)n(CCCOc2ccc(Cl)cc2)c2ccccc21 | -26.0% | 15.2% | -4.6% | 19.3* | 16.9%[46.1 µM] | 4.5
Cn1c(=O)n(CCCOc2ccc(Br)cc2)c2ccccc21 | -23.4% | 4.9% | -4.2% | 9.9 | 7.2% | 57.0
COCCn1c(-c2ccc(OC(F)(F)C(F)C(F)(F)F)cc2)nc2c1c(=O)[nH]c(=O)n2CC(C)C (stereo unspecified) | ? | 2.82µM* | -26.5% | 2.3 | -5.0% | -10.3
COc1ccc2c(C)c(Cc3ccccc3)c(=O)oc2c1OC | ? | . | ? | 1.2 | . | 14.3
COc1cccc(NC(=O)CNCc2ccccc2)c1 | 0.0% | . | ? | 28.5* | . | 62.3*
CCCc1cc(=O)[nH]c(SCC(=O)Nc2nonc2C)n1 | -1.9% | 19.4%[46.1 µM] | 15.4% | -4.3 | ? | -12.7
C/C(=N\NC(=O)c1cccc(N/N=C(\C)c2cc(O)ccc2O)c1)c1cc(O)ccc1O | 0.0% | ? | ? | 32.3* | ? | 88.0*
CCOC(=O)N1CCN(C(=O)c2ccc(OC)cc2)CC1 | -16.5% | 1.4% | 16.1% | -4.8 | -1.5% | -4.0
CC(=O)Nc1nc(-c2ccc3c(c2)OCO3)cs1 | 18.5% | . | -25.4% | 53.3* | . | 60.8*
CCc1ccccc1NC1c2ccccc2C(=O)N1c1cc(C)ccn1 (stereo unspecified) | -16.2% | . | 4.8% | 1.2 | . | 24.6
CC(C)c1ccc(NCCC(=O)c2ccc(Br)cc2)cc1 | -13.4% | 7.8% | 11.6% | -4.3 | ? | -8.3
O=C(Nc1ccccc1)N1CCCN(c2ccc(C(F)(F)F)cn2)CC1 | ? | . | 11.2µM* | -0.5 | . | 15.7
SMILES | FMDV antiviral | LASV entry inh | HCV inh | Cycloheximide cs | Marburg entry inh | Shiga inhibitor
CN(C)CC(C(=O)c1ccccc1)c1ccccc1 (stereo unspecified) | 17.8µM* | 8.91µM* | ? | -4.4 | 6.31µM* | -15.9
CCCN(CCC)c1ccc(/C=C/c2ccc3cc(OCC)ccc3n2)cc1 | 0.4% | . | ? | 33.6* | . | 70.9*
O=C(CN1CCC(NC(=O)C2CCCCC2)CC1)Nc1ccccc1 | -10.1% | -16.8% | -0.1% | . | -11.1%[46.1 µM] | .
CN(C)C(=O)C(Sc1ccc(S(=O)(=O)N2CCCC2)cn1)c1ccccc1 (stereo unspecified) | 0.0% | -18.7% | ? | . | ? | .
Cc1nc(-c2ccc(NC(=O)CC(C)C)cc2)cs1 | 17.8% | ? | -21.5% | 37.8* | -9.5% | +
Nc1ccc(Oc2ccc(F)cc2)nc1 | 5.4% | . | 6.9% | -0.8 | . | -5.2
Cc1ccccc1Cn1nnc(-c2ccc(C(=O)O)cc2)n1 | -0.8% | 0.2% | 6.0% | -4.2 | ? | -2.3
CC1=NC(=O)C(N=Nc2ccccc2C(=O)O)N1c1ccccc1 (stereo unspecified) | 12.2% | -24.2% | -9.3% | -1.5 | 3.8%[46.1 µM] | 8.3
CC(=O)c1c(C)[nH]c(C(=O)Nc2ccc(F)c(F)c2F)c1C | 49.3% | 13.4% | ? | 6.1 | ? | 71.3*
COc1ccc(C(CNC(=O)c2ccc(S(=O)(=O)N(C)C)cc2)N(C)C)cc1 (stereo unspecified) | 6.2% | 4.7%[46.1 µM] | -4.7% | -0.9 | 2.5%[46.1 µM] | 14.3
O=C(NC(=S)Nc1ccccc1Br)c1cccnc1 | 0.0% | . | -8.0% | 10.3 | . | .
CCN(c1ccccc1)S(=O)(=O)c1cc(C(=O)NCC(c2ccc(OC)cc2)N(C)C)ccc1C (stereo unspecified) | -8.7% | . | 10µM* | . | . | .
O=C1/C(=C/c2ccc(F)cc2)SC(=S)N1Nc1ncc(C(F)(F)F)cc1Cl | 1.2% | 4.5% | 5.7% | 7.8 | 18.7% | -3.3
Cc1cc(/C=C2\C(=O)NC(=O)N(c3cccc(Br)c3)C2=O)c(C)n1C | 0.0% | 3.4% | 17.6% | 1.3 | -5.8% | 13.0
Cc1ccccc1C(=O)NC(=S)NCCc1ccccc1 | 0.5% | -16.2% | 9.0% | 7.1 | 8.7% | 25.5
COc1ccc(N2CS(=O)(=O)/C(=C/N(C)C)C2=O)cc1 | 48.5% | 4.2% | -4.8% | 38.9* | -0.9% | 75.4*
Cc1ccc(C)c(C(C)NC(=S)NC2CCCCC2)c1 (stereo unspecified) | -11.1% | 1.8%[46.1 µM] | ? | -2.3 | ? | -4.0
C/C(=N\NC(=O)C1CC1)c1ccc(C)cc1C | -9.6% | . | 12.0% | . | . | .
Cc1cc(N/N=C/c2cccc(Br)c2)nc2ccccc12 | 39.5% | 12.9% | 0.4% | 33.4* | -14.7% | 23.8*
O=C(c1ccncc1)N1CCC2(CCCN(Cc3ccccc3)C2)CC1 | 5.8% | . | . | . | . | .
COC(=O)C1=C(Nc2ccccc2NC(=O)c2ccccc2C(=O)O)CSC1 | 35.7% | . | 2.2% | 56.3* | . | 103.2*

Screens deposited in PubChem by National Center for Advancing Translational Sciences (NCATS).
